Screening data (PubChem)
DT40 TDP1 CPT = qHTS for Inhibitors of human tyrosyl-DNA phosphodiesterase 1 (TDP1): qHTS in cells in presence of CPT; Potency, µM (doses to about 46.2 µM), without a hit: at the top dose activity change, negative = growth inhibition, hits mostly inhibitors; chicken DT40 Tdp1-/-;hTDP1 cells + 20 nM CPT, ATP luminescence, 48 h; AID 686979, 2013; 420,000 tested, 12% active; also: potency is read from the fitted curve at half-maximal effect; nearly all actives have a fitted effect of over 55% in size
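Cell growth measured by CellTiter-Glo luminescence after a minimum 48 h, 37 C compound exposure with 20 nM CPT in Tdp1-knockout DT40 cells stably expressing hTDP1, seeded 400/well; qHTS titration format.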
HT1080 IDH1KD tx = qHTS for induction of synthetic lethality in tumor cells producing 2HG: qHTS for the HT-1080-IDH1KD cell line; Potency, µM (titrated, usually from 46.1 µM), without a hit: at the top dose activity, negative = toxicity, hits mostly cytotoxic; 360,000 tested, 2% active; HT-1080 IDH1 knockdown viability, ATP luminescence, 48 h;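 also: potency is read from the fitted curve at half-maximal effect; 0% = DMSO wells and -100% = cell-free medium wells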
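Knockdown cells (IDH1KD HT-1080) received compounds 2 h after plating at 750 cells/well and were kept 48 h at 37 °C in 5% FBS RPMI. A CellTiter-Glo luminescence read gave % activity for curve fitting.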
HT1080-NT tox = qHTS for induction of synthetic lethality in tumor cells producing 2HG: qHTS for the HT-1080-NT fibrosarcoma cell line; HT-1080-NT fibrosarcoma viability, CellTiter-Glo ATP luminescence, 48 h; AID 686970, 2013; 360,000 tested, 1.6% active; Potency, µM (highest dose often 46.1 µM), without a hit: at the highest dose activity, negative = less viability, most hits filed as cytotoxic;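 also: NT is the 2HG producing partner of a matched IDH1 knockdown line; potency is read from the fitted curve at half-maximal effect; 0% = DMSO-treated cells and -100% = media-only wells without cells; nearly all actives have a fitted effect of over 55% in size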
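750 cells/well, RPMI + 5% FBS; 2 h settle, compound pin-transfer, 48 h at 37 degrees C. CellTiter-Glo 10 min RT, luminescence. Normalized to DMSO and media-only wells.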
DT40 TDP1 no CPT = qHTS for Inhibitors of human tyrosyl-DNA phosphodiesterase 1 (TDP1): qHTS in cells in absence of CPT; 420,000 tested, 15% active; Potency, µM (doses to about 46.2 µM), for the others: top-dose activity change, negative = growth inhibition, actives largely listed as inhibitors; AID 686978, 2013; DT40 Tdp1-/- hTDP1 cells, no CPT, ATP luminescence, 48 h; also: potency is read from the fitted curve at half-maximal effect; nearly all actives have a fitted effect of over 55% in size
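Growth of hTDP1-complemented DT40 Tdp1-knockout cells is measured by ATP luminescence after at least 48 hr compound exposure at 37 °C, with DMSO substituting for the 20 nM CPT used in the parallel screen.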
IL1B secr inh = qHTS for Inhibitors of Inflammasome Signaling: IL-1-beta AlphaLISA Primary Screen | THP-1 LPS/ATP IL-1B secretion, AlphaLISA, 16 h; active compounds read low | activity change, % at 57.5 µM | 360,000 tested, 4.7% active | AID 743279, 2014; in the data active = activity change below about -50%; inconclusive = mostly about -30% to -49%
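Secreted IL-1B measured by AlphaLISA bead assay after 16 h compound exposure of THP-1 cells; compounds (final up to 57.5 uM) added 1 h before LPS (250 ng/mL) and ATP (1.25 mM) stimulation; lower signal means less secretion.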
Starred values were filed as active, the others as inactive; ? = inconclusive; / = no result shown; [ ] = dose if it differs, or a comment. A selection: hits, their analogues and other compounds. The true share with any hit is near 19%. Unless noted, calls follow the shape of the dose curve; as a rule, active = well fitted curve in the direction sought with a large enough effect; inconclusive = small, poorly fitted or top-dose-only effect, or another doubt; inactive = no such curve, though single readings can be large; an effect the other way counts as inactive or inconclusive. Unless noted, % is scaled to controls: 0 for no effect and ±100 for the full control effect.

SMILES	DT40 TDP1 CPT	HT1080 IDH1KD tx	HT1080-NT tox	DT40 TDP1 no CPT	IL1B secr inh
Oc1c(Br)cc(Br)cc1/C=N/N1CCN(Cc2ccccc2)CC1	?	-3%	-2%	?	?
COc1ccc(-c2csc(C(C)(O)c3ccccc3)n2)cc1OC (stereo unspecified)	?	1%	-2%	?	-15
COC(=O)C(Cc1ccc(OC(=O)c2ccc(C(F)(F)F)cc2)cc1)N1Cc2ccccc2C1=O (stereo unspecified)	16µM*	-25%	-5%	18µM*	32
O=[N+]([O-])c1cccc(N/N=C/c2cccc(O)c2O)c1	4%	?	?	-23%	42
Cc1cccc(Cn2c(SCc3ccc(C(=O)NC4CCCCC4)cc3)nc3cccnc32)c1	6%	/	/	-3%	/
C/C=C/C(=O)Nc1nnc(C2CCCCC2)s1	?	-7%	-4%	6%	-88*
CC(=O)N(C)c1ccc(OCC(O)Cn2c(C)nc3ccccc32)cc1 (stereo unspecified)	5.8µM*	-21%	0%	6.5µM*	0
CCS(=O)(=O)Nc1ccc(C2=NN(C(=S)Nc3ccccc3)C(c3ccco3)C2)cc1 (stereo unspecified)	16µM*	?	-24%	16µM*	-14
COc1cc(NC(=O)c2cc([N+](=O)[O-])ccc2NC(=O)CNCc2ccccn2)cc(OC)c1	2%	-23%	-21%	?	93
CCCc1nnc(NC(=O)c2c(O)c3cccc4c3n(c2=O)CCC4)s1	3.5µM*	/	/	0.79µM*	/
Cc1ncc2c(c1CNS(=O)(=O)N(C)C)CCN(C(=O)/C=C/c1ccccc1F)C2	13%[9.04 µM]	/	/	-13%	/
C[C@H](CO)N1C[C@H](C)[C@@H](CN(C)S(=O)(=O)c2ccc(F)cc2)Oc2ccc(NC(=O)Cc3ccccc3)cc2C1=O	?	9%	5%	?	-8
Cc1ccc(C(=O)NN2C(=O)c3ccc(S(=O)(=O)c4ccc(C(=O)O)cc4)cc3C2=O)cc1	18µM*	11%	14%	?	16
Cc1cc(C)c(NC(=O)CSc2nc3c(c(=O)n2C)SC(C)C3)c(C)c1 (stereo unspecified)	21µM*	6%	12%	13µM*	-6
Cc1ccc(-c2nn(Cc3ccccc3)cc2/C=C/C(=O)O)cc1	-10%	3%	-4%	-1%	42
Cn1cncc1C#Cc1ccc2c(=O)c3ccccc3oc2c1	?	17%	13%	?	?
Cn1c(-c2ccc(F)cc2)cnc1NCc1ccc(C#N)cc1	?	-24%	-12%	16µM*	-15
O=C(O)CC12CC3CC(C1)CC(n1ncc(N4CCC5(CC4)OCCO5)c(Cl)c1=O)(C3)C2	1%	8%	5%	15%	12
Nc1c(C(=O)O)sc2nc(-c3ccccc3)cc(-c3ccc(Cl)cc3)c12	-13%	-4%	0%	-19%	-5
COc1ccc(C2=NOC(C)(c3nnc(-c4ccc(F)cc4)o3)C2)cc1 (stereo unspecified)	0%	12%	5%	-25%	-4
O=C(N/N=C/c1cc([N+](=O)[O-])ccc1O)c1cccc2cc[nH]c12	6.5µM*	9.2µM*	?	4.1µM*	232
COc1ccc2c(c1)C1=C(CC2)C(c2ccc(C)cc2)NC(=S)N1 (stereo unspecified)	?	-16%	?	?	4
COc1ccccc1N1CCN(C(=O)c2ccc(-c3ccc(Cl)cc3)o2)CC1	3.7µM*	5.2µM*	7.3µM*	2.3µM*	41
CCCCN(Cc1ccccc1)C(=O)c1oc(=O)c2ccccc2c1-c1ccc(C)cc1	21µM*	/	/	?	/
CC(C)CCC[C@@H](C)[C@H]1CC[C@H]2[C@@H]3CC[C@@H]4C[C@H](O)CC[C@]4(C)[C@H]3CC[C@]12C	-10%	/	/	-20%	/
SMILES	DT40 TDP1 CPT	HT1080 IDH1KD tx	HT1080-NT tox	DT40 TDP1 no CPT	IL1B secr inh
O=C(O)c1cccc(Sc2cc(Cl)ccc2C(=O)O)c1	0%	-1%	-2%	1%	16
CC(C)(C)N1C(=O)[C@H]2[C@@H](c3ccc(Br)cc3)N3C(=O)N(c4cccc(F)c4)C(=O)[C@@]3(Cc3ccccc3)[C@H]2C1=O	?	4%	9%	?	-5
O=C(Nc1ccc2c(c1)oc1ccccc12)C1CC1	15µM*	3%	7%	9.2µM*	43
C=CCn1c(NCCc2ccccc2)nc2c1c(=O)n(C)c(=O)n2C	9.2µM*	?	-15%	8.2µM*	-21
O=C(/C=C/c1ccccc1)Nn1cnc2ccccc2c1=O	16µM*	-9%	-8%	-98%	-3
COC(=O)c1ccccc1NC(=O)CSc1nc(-c2ccco2)cc(C(F)(F)F)n1	4.1µM*	3.5µM*	?	4.6µM*	43
CC(C)NC(=O)c1onc(CSc2nc3ccccc3[nH]2)c1C(=O)NC(C)C	-11%	10%	-3%	-7%	-3
CCC(=O)Nc1ccc(C(=O)NCc2ccccn2)cc1	5%	10%	7%	29%	8
Cc1cc(C)c2nc(NC(=O)c3ccc([N+](=O)[O-])o3)sc2c1	-9%	-18%	11%	3%	?
Cc1cccc(NC(=O)C2CCN(S(=O)(=O)c3c(C)noc3/C=C/c3ccco3)CC2)n1	16µM*	-3%	-6%	23µM*	?
CCN(c1ccccc1)S(=O)(=O)c1ccc(C(=O)N(CCCN(C)C)c2nc3cc4c(cc3s2)OCO4)cc1	18µM*	?	?	?	-57*
CCOC(=O)C1(C)CCCN(C(=O)c2ccc3c(c2)CCO3)C1 (stereo unspecified)	-16%	5%	21%	-11%	15
CCOC(=O)c1c(NC(=O)/C=C/C(=O)O)sc(C)c1-c1ccc(C(C)(C)C)cc1	13µM*	5.8µM*	8.2µM*	21µM*	-106*
COc1ccccc1NS(=O)(=O)c1ccc(NC(=O)c2nc3nc(C)cc(C(F)F)n3n2)cc1	-27%	22%	19%	-27%	5
Cc1ccc(-c2cc(C(=O)Nc3c(C)n(C)n(-c4ccccc4)c3=O)[nH]n2)c(O)c1C	-7%	1%	-1%	-23%	-8
CC12CCC(C(=O)Nc3ccccc3Cl)(C(Br)C1=O)C2(C)C (stereo unspecified)	-2%	20%	6%	-21%	0
